Several values for one entry are separate records, joined by “and”; a condition that tells them apart may be missing. Equal values may be shown once. Inconclusive results are not listed. A call without a number means that no potency is given here. Activity calls are given as the source filed them. The call rests on the fitted dose curve; in most records, active means well fitted cell-killing curve with a large enough effect; inconclusive means small, poorly fitted or top-dose-only effect, or effect the other way; inactive means flat fitted curve, though single readings scatter.
What follows are compounds tested on JEG-3 (assay: Primary qHTS to identify gynecologic anti-cancer compounds using libraries of approved drugs and bioactive compounds (AID 1345084; further: nearly all actives have a fitted effect of over 55% in size)). Details: Gynecologic cancer cell panel viability, ATPlite luminescence, 48 h; series mostly up to 57.5 µM.
In short: (§1)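 Cells, 1,000 per well, plated 16 h, then exposed 48 h at 37 C to compounds. Viability by ATPlite luminescence after 15 min at room temperature.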
Potency means the concentration at half of the fitted maximal effect.

Question: How did the Potency turn out when Nc1ccc2c(c1)CN1C(=O)c3ccccc3C1=N2 was run?
Answer: 11.2 µM (active)

Question: C[C@@H](C1=C(CCN(C)C)Cc2ccccc21)c1ccccn1 was tested. Which Potency did it give?
Answer: inactive

Question: Which Potency does the source give for Cc1ccc(Cl)c(OCC(O)CNC(C)(C)C)c1 (configuration not stated) here?
Answer: inactive

Question: With CN1CCCN(C(c2ccccc2)c2ccc(Cl)cc2)CC1 (configuration not stated) as the compound, how does the Potency read?
Answer: inactive

Question: How did the Potency turn out when CCN(CC)CCOc1ccc(/C(=C(\Cl)c2ccccc2)c2ccccc2)cc1 was run?
Answer: inactive

Question: Which Potency does the source give for CCCCCCOC(=O)NC(=N)c1ccc(NCc2nc3cc(C(=O)N(CCC(=O)OCC)c4ccccn4)ccc3n2C)cc1 here?
Answer: inactive

Question: With CN1CC[C@H](c2c(O)cc(O)c3c(=O)cc(-c4ccccc4Cl)oc23)[C@H](O)C1 as the compound, how does the Potency read?
Answer: inactive

Question: Which Potency does the source give for Cc1cc(OCCOCC[N+](C)(C)Cc2ccccc2)ccc1C(C)(C)CC(C)(C)C here?
Answer: inactive

Question: Which Potency does the source give for CCCC(=O)O[C@]1(C(=O)CCl)[C@@H](C)C[C@H]2[C@@H]3CCC4=CC(=O)C=C[C@]4(C)[C@@]3(F)C(=O)C[C@@]21C here?
Answer: inactive

Question: Which Potency does the source give for CC[C@@H]([C@H](C)O)n1ncn(-c2ccc(N3CCN(c4ccc(OC[C@@H]5CO[C@@](Cn6cncn6)(c6ccc(F)cc6F)C5)cc4)CC3)cc2)c1=O here?
Answer: inactive

Question: For O=C(Oc1ccccc1)c1cccc(C(=O)Oc2ccccc2)c1, which Potency is on record?
Answer: inactive

Question: With O=C1NC2CCCCN2C12CCN(CCCN1c3ccccc3CCc3ccc(Cl)cc31)CC2 (configuration not stated) as the compound, how does the Potency read?
Answer: inactive

Question: For C=CCNc1nc(NCC=C)nc(N2CCN(C(c3ccc(F)cc3)c3ccc(F)cc3)CC2)n1, which Potency is on record?
Answer: inactive

Question: With CC(CC1c2ccccc2CCc2ccccc21)CN(C)C (configuration not stated) as the compound, how does the Potency read?
Answer: inactive

Question: For O=[N+]([O-])c1ccc(O)c2ncccc12, which Potency is on record?
Answer: inactive

Question: For C[C@H](N)C(=O)N[C@@H](C)C(=O)NC1[C@H]2CN(c3nc4c(cc3F)c(=O)c(C(=O)O)cn4-c3ccc(F)cc3F)C[C@@H]12 (some centres not stated), which Potency is on record?
Answer: inactive

Question: CC(C)OC(=O)c1cc2c(OCC(O)CNC(C)(C)C)cccc2[nH]1 (configuration not stated) was tested. Which Potency did it give?
Answer: inactive

Question: For O=c1[nH]sc2cc(Cl)ccc12, which Potency is on record?
Answer: inactive

Question: For CCCCCCCCCCCCCCCC[N+](C)(C)Cc1ccccc1, which Potency is on record?
Answer: inactive

Question: CCCCCCCCCCCCCCCCCCNC(=O)OC1CCN(C(=O)OC[C@H](COC(=O)N(Cc2cccc[n+]2CC)C(=O)c2ccccc2OC)OC)CC1 was tested. Which Potency did it give?
Answer: inactive

Question: Which Potency does the source give for COc1c(C)c2c(c(O)c1C/C=C(\C)CCC(=O)OCCN1CCOCC1)C(=O)OC2 here?
Answer: inactive

Question: For CCCCCC(=O)O[C@]1(C(C)=O)CC[C@H]2[C@@H]3CCC4=CC(=O)CC[C@]4(C)[C@H]3CC[C@@]21C, which Potency is on record?
Answer: inactive

The compounds below were run on OV90 in the same assay as above. Details: Gynecologic cancer cell panel viability, ATPlite luminescence, 48 h; series mostly up to 57.5 µM.
In short: as §1

Question: How did the Potency turn out when OC1(c2ccc(Cl)c(C(F)(F)F)c2)CCN(CCCC(c2ccc(F)cc2)c2ccc(F)cc2)CC1 was run?
Answer: 25.1 µM (active) and 31.6 µM (active)

Question: Cc1ccc(Cl)c(OCC(O)CNC(C)(C)C)c1 (configuration not stated) was tested. Which Potency did it give?
Answer: inactive

Question: With CCN(CC)CCOc1ccc(/C(=C(\Cl)c2ccccc2)c2ccccc2)cc1 as the compound, how does the Potency read?
Answer: 14.1 µM (active)

Question: With CCCC(=O)O[C@]1(C(=O)CCl)[C@@H](C)C[C@H]2[C@@H]3CCC4=CC(=O)C=C[C@]4(C)[C@@]3(F)C(=O)C[C@@]21C as the compound, how does the Potency read?
Answer: inactive

Question: How did the Potency turn out when CC(C)(C)c1ccc(O)c(O)c1 was run?
Answer: 35.5 µM (active)

Question: CC[C@@H]([C@H](C)O)n1ncn(-c2ccc(N3CCN(c4ccc(OC[C@@H]5CO[C@@](Cn6cncn6)(c6ccc(F)cc6F)C5)cc4)CC3)cc2)c1=O was tested. Which Potency did it give?
Answer: 15.8 µM (active)

Question: For O=C(Oc1ccccc1)c1cccc(C(=O)Oc2ccccc2)c1, which Potency is on record?
Answer: inactive

Question: For O=C1NC(c2cccc([N+](=O)[O-])c2)=CCN1c1ccccc1O, which Potency is on record?
Answer: inactive

Question: CC(C)=CCNc1ncnc2c1ncn2[C@@H]1O[C@H](CO)[C@@H](O)[C@H]1O was tested. Which Potency did it give?
Answer: 17.8 µM (active)

Question: How did the Potency turn out when NC(=O)C1(N2CCCCC2)CCN(CCCN2c3ccccc3CCc3ccc(Cl)cc32)CC1 was run?
Answer: 22.4 µM (active)

Question: How did the Potency turn out when CC(CC1c2ccccc2CCc2ccccc21)CN(C)C (configuration not stated) was run?
Answer: 17.8 µM (active)

Question: With C[C@H](N)C(=O)N[C@@H](C)C(=O)NC1[C@H]2CN(c3nc4c(cc3F)c(=O)c(C(=O)O)cn4-c3ccc(F)cc3F)C[C@@H]12 (some centres not stated) as the compound, how does the Potency read?
Answer: inactive

Question: Which Potency does the source give for O=c1[nH]sc2cc(Cl)ccc12 here?
Answer: inactive

Question: How did the Potency turn out when CCCCCCCCCCCCCCCC[N+](C)(C)Cc1ccccc1 was run?
Answer: 25.1 µM (active)

Question: With CCCCCCCCCCCCCCCCCCNC(=O)OC1CCN(C(=O)OC[C@H](COC(=O)N(Cc2cccc[n+]2CC)C(=O)c2ccccc2OC)OC)CC1 as the compound, how does the Potency read?
Answer: 28.2 µM (active)

The compounds below were run on PA-1 in the same assay as above. Details: Gynecologic cancer cell panel viability, ATPlite luminescence, 48 h; series mostly up to 57.5 µM.
In short: as §1

Question: CCOC(=O)N1CCC(n2c(=O)[nH]c3cc(Cl)ccc32)CC1 was tested. Which Potency did it give?
Answer: inactive

Question: How did the Potency turn out when OC1(c2ccc(Cl)c(C(F)(F)F)c2)CCN(CCCC(c2ccc(F)cc2)c2ccc(F)cc2)CC1 was run?
Answer: inactive

Question: Which Potency does the source give for C[C@@H](C1=C(CCN(C)C)Cc2ccccc21)c1ccccn1 here?
Answer: inactive

Question: Nc1ncnc2n[nH]c(Nc3ccc(F)cc3)c12 was tested. Which Potency did it give?
Answer: 25.1 µM (active)

Question: Which Potency does the source give for CC(C(O)c1ccccc1)N(C)CCOC(c1ccccc1)c1ccccc1 (configuration not stated) here?
Answer: inactive

Question: With CN1CCCN(C(c2ccccc2)c2ccc(Cl)cc2)CC1 (configuration not stated) as the compound, how does the Potency read?
Answer: inactive

Question: For CCCCCCOC(=O)NC(=N)c1ccc(NCc2nc3cc(C(=O)N(CCC(=O)OCC)c4ccccn4)ccc3n2C)cc1, which Potency is on record?
Answer: inactive

Question: CN1CC[C@H](c2c(O)cc(O)c3c(=O)cc(-c4ccccc4Cl)oc23)[C@H](O)C1 was tested. Which Potency did it give?
Answer: 0.447 µM (active)

Question: With CCCCCCCCCCCCCC[N+](C)(C)C as the compound, how does the Potency read?
Answer: 11.2 µM (active)

Question: For CCCC(=O)O[C@]1(C(=O)CCl)[C@@H](C)C[C@H]2[C@@H]3CCC4=CC(=O)C=C[C@]4(C)[C@@]3(F)C(=O)C[C@@]21C, which Potency is on record?
Answer: inactive

Question: O=C(Oc1ccccc1)c1cccc(C(=O)Oc2ccccc2)c1 was tested. Which Potency did it give?
Answer: inactive

Question: With O=C1NC(c2cccc([N+](=O)[O-])c2)=CCN1c1ccccc1O as the compound, how does the Potency read?
Answer: inactive

Question: Which Potency does the source give for C=CCNc1nc(NCC=C)nc(N2CCN(C(c3ccc(F)cc3)c3ccc(F)cc3)CC2)n1 here?
Answer: inactive

Question: With CC(=O)Oc1ccc(C2(c3ccc(OC(C)=O)cc3)Oc3ccccc3NC2=O)cc1 as the compound, how does the Potency read?
Answer: 31.6 µM (active)

Question: CC(C)=CCNc1ncnc2c1ncn2[C@@H]1O[C@H](CO)[C@@H](O)[C@H]1O was tested. Which Potency did it give?
Answer: 7.94 µM (active)

Question: How did the Potency turn out when CC(CC1c2ccccc2CCc2ccccc21)CN(C)C (configuration not stated) was run?
Answer: inactive

Question: CC(C)OC(=O)c1cc2c(OCC(O)CNC(C)(C)C)cccc2[nH]1 (configuration not stated) was tested. Which Potency did it give?
Answer: inactive

Question: With CCCCCCCCCCCCCCCC[N+](C)(C)Cc1ccccc1 as the compound, how does the Potency read?
Answer: 15.8 µM (active)

Question: For CCCCCCCCCCCCCCCCCCNC(=O)OC1CCN(C(=O)OC[C@H](COC(=O)N(Cc2cccc[n+]2CC)C(=O)c2ccccc2OC)OC)CC1, which Potency is on record?
Answer: 12.6 µM (active)

Question: For CCCCCC(=O)O[C@]1(C(C)=O)CC[C@H]2[C@@H]3CCC4=CC(=O)CC[C@]4(C)[C@H]3CC[C@@]21C, which Potency is on record?
Answer: inactive

From PubChem BioAssay (NCATS)
